PubChem BioAssay AID1347075 (National Center for Advancing Translational Sciences (NCATS), 2019)
In all, about 400,000 compounds went through this assay and about 5,500 (1.4%) were called active. About 9% were inconclusive and are not listed. The call rests on the fitted dose curve; in most records, active means well fitted cell-killing curve with a large enough effect; inconclusive means small, poorly fitted or top-dose-only effect, or effect the other way; inactive means flat fitted curve, though single readings scatter. What follows is part of a selection rich in actives, with near analogues and random picks from the rest. Entries that show only a call come without a potency.

Experiment: qHTS assay for MDR1-selective chemotherapeutics: Primary screen using the parental adenocarcinoma cell KB-3-1; further: nearly all actives have a fitted effect of over 60% in size
Settings: KB-3-1 viability, CellTiter-Glo ATP luminescence, 72 h; series mostly up to 46.1 µM
In short: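 Screening of KB-3-1 cells (DMEM, 10% FBS, phenol-red free) ran from lowest to highest compound concentration; after 72 h at 37 °C viability was read luminescently and curves fitted.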
Potency means the concentration at half of the fitted maximal effect.

SMILES | Potency
Cc1cc(C(=O)OCC(=O)NCc2ccco2)c(C)n1-c1ccccc1 | 4.61 µM (active)
C[N+](C)(C)CCNC(=O)c1c[nH]c2ccccc12 | inactive
CCNC(=S)Nc1ccc2c(c1)c(=O)n(C)n2Cc1ccc(Cl)cc1 | inactive
CCN(CC)CCOc1ccc2c(c1)C(=NNC(=O)c1ccccn1)c1cc(OCCN(CC)CC)ccc1-2 | 14.6 µM (active)
Cc1ccc(NC(=S)N(CCCN2CCCC2)Cc2cccn2Cc2ccc(Cl)cc2)cc1 | 20.6 µM (active)
CC1=C(C(=O)Nc2ccccc2Cl)C(c2cccs2)n2ncnc2N1 (stereo not drawn) | inactive
CNC(=O)c1ccsc1NC(=O)c1ccc(S(=O)(=O)N2CCc3ccccc32)cc1 | inactive
Cc1nnc2n1N=C(c1ccc3c(c1)NC(=O)CO3)CS2 | inactive
O=S(=O)(NCC(c1ccco1)N1CCOCC1)c1cc(F)ccc1F (stereo not drawn) | inactive
Cc1csc(NC(=S)Nc2cccc(Cl)c2)n1 | 20.6 µM (active)
CSc1nc(Nc2ccc(F)cc2)cc(-c2ccccc2)n1 | inactive
O=[N+]([O-])c1ccccc1S(=O)(=O)Nc1cccc2cccnc12 | inactive
CC(C)c1ccc(-c2noc(C3CCCN(S(C)(=O)=O)C3)n2)cc1 (stereo not drawn) | 20.6 µM (active)
Cc1ccc(CNC(=O)CCC(=O)N2Cc3ccccc3Oc3ncccc32)cc1 | inactive
Cc1nnc(N2CCC(C(=O)Nc3ccc(F)cc3)CC2)c2nn(-c3ccc(Cl)cc3)c(C)c12 | inactive
C/C(=N\N)c1c(-c2ccccc2)c2cc(Br)ccc2[nH]c1=O | inactive
CC(=O)c1c(C)oc2ccc(NS(=O)(=O)c3ccccc3)cc12 | inactive
Cc1nc2c(c(C)nn2-c2ccccc2)c(C)c1CCC(=O)NCCc1ccc(Cl)cc1 | inactive
O=C(NNC(=O)c1cc(S(=O)(=O)N2CCCCC2)ccc1Cl)c1ccccc1O | inactive
Cc1ccc(CNC(=O)CSC2=Nc3ccccc3C3=NC(C)C(=O)N23)cc1 (stereo not drawn) | inactive
COc1cc(OC)cc(C(=O)NC(C(=O)N2CCC2)C(C)C)c1 (stereo not drawn) | inactive
CC1CCCCN1S(=O)(=O)c1ccc(S(=O)(=O)N(CC(=O)Nc2ccccc2)Cc2cccs2)cc1 (stereo not drawn) | inactive
Cc1ccc(S(=O)(=O)CCC(=O)OCC(=O)N(C)Cc2ccccc2)cc1 | inactive
Cc1cc(C)c2oc(C(=O)Nc3ccc(S(=O)(=O)N(C)c4ccccc4)cc3)cc(=O)c2c1 | inactive
N#CC(C#N)=CN=c1ccn(Cc2ccc(Cl)cc2Cl)cc1 | 16.4 µM (active)

SMILES | Potency
Cc1ccccc1NC(=S)N(CCCN1CCOCC1)Cc1cccs1 | inactive
Cc1ccc2cccc(NC(=O)c3ccc(OC(C)C)cc3)c2n1 | inactive
CCOc1ccc(C(CCc2ccccc2)NC(=O)c2ccc(OC)c(OC)c2)cc1OCC (stereo not drawn) | inactive
Cc1nnc(NC(=O)CSc2nccn2-c2cccc(C)c2C)s1 | 3.66 µM (active)
CC1=CC(C)(C)NC(=S)N1NC(=O)c1ccccc1Cl | inactive
O=C(NNC(=O)c1ccccc1O)c1ccccc1O | 2.59 µM (active)
CC1(C(=O)O)CCN1C(=O)/C=C/c1ccccc1 (stereo not drawn) | inactive
Cc1ccc(CN2CCC(CNC(=O)c3cnn(-c4ccc(C)cc4)c3C3CCN(C(=O)OC(C)(C)C)CC3)CC2)cc1 | 16.4 µM (active)
O=C(NCCCO)C(=O)Nc1c2c(nn1-c1ccc(F)cc1)CSC2 | inactive
O=C(CSCc1cccs1)N1CCCC1 | inactive
CCCN(CCC)C(=O)C(Cc1ccccc1)NS(=O)(=O)c1ccc2c(c1)c(=O)n(C)c(=O)n2C (stereo not drawn) | inactive
COc1ccc(CNC(=O)COCc2cc(-c3cccs3)on2)cc1OC | inactive
CCc1ccccc1NC(=O)CSc1nc(C)c(C(=O)Nc2ccccc2)c(-c2ccc(Cl)cc2)c1C#N | inactive
CC(=O)Nc1ccc(Nc2c3ccccc3nc3ccccc23)cc1 | 4.61 µM (active)
Cc1cccc(NC(=O)CSc2ncc(-c3ccccc3)[nH]2)c1C | inactive
COc1ccc2c(c1)c(=Cc1ccc(N(C)C)cc1)c1cc(-c3ccccc3)[n+](C)n12 | 3.66 µM (active)
Cn1cc([N+](=O)[O-])c(C(=O)Nc2ccc3c(c2)OCCO3)n1 | inactive
CCN(CCCNC(=O)Cn1ncc2c([nH]c3ccccc32)c1=O)c1cccc(C)c1 | inactive
COc1cccc(CNC(=O)C2CCN(S(=O)(=O)c3ccc4c(ccn4C)c3)CC2)c1 | inactive
N#CCSc1nc(-c2ccccc2)nc2ccc(F)cc12 | inactive
S=c1[nH]nc(-c2ccco2)n1/N=C/c1ccc(Br)s1 | inactive
COc1ccc(-c2c(C)nn3c(N4CCC(C(=O)NCCC(C)C)CC4)cc(C)nc23)cc1OC | inactive
CCOC(=O)C1CCN(c2csc3ccc(C)cc3c2=O)CC1 | inactive
COc1cccc(-c2nnc(SCCOc3ccc4c(C)cc(=O)oc4c3)o2)c1 | inactive
CCOc1ccc(C(NC(=O)c2cc(OC)c(OC)c(OC)c2)c2cc(Cl)c3cccnc3c2O)cc1 (stereo not drawn) | inactive

SMILES | Potency
Cc1ccc2c(c1)C1CN(C)CCC1N2C(=O)c1ccccc1NS(=O)(=O)c1ccc(F)cc1C (stereo not drawn) | inactive
COc1ccc(C(O)c2nc(-c3ccc4c(c3)OCO4)cs2)cc1 (stereo not drawn) | inactive
COc1ccc(OC)c(NC(=O)Cn2c(=O)n(Cc3ccccc3)c(=O)c3ccccc32)c1 | inactive
Cc1ccc(-c2ccc(CN3C(C)C(=O)N(Cc4cn(CCC5OCCCO5)nn4)CCS3(=O)=O)cc2)cc1 (stereo not drawn) | inactive
COc1ccccc1NC(=O)c1cc(Cl)nnc1Cl | 23.1 µM (active)
CNCCCOc1cc2nc(N3CCCN(C)CC3)nc(NC3CCN(C)CC3)c2cc1OC | inactive
Cc1cccc(C)c1NC(=O)CNC(=O)c1c(C)nn(-c2ccccc2)c1C | inactive
COc1ccccc1-c1noc(-c2ccc(NCc3ccccc3)c([N+](=O)[O-])c2)n1 | inactive
OCCNc1ncnc2oc(-c3ccco3)c(-c3ccco3)c12 | inactive
Cc1ccc(Cn2c(C)c3cnn(CC(=O)NCc4ccccc4)c(=O)c3c2C)cc1 | 13 µM (active)
COC(=O)c1ccc(NC(=O)c2cnn(-c3ccc(Cl)cc3)c2C2CCN(C(=O)OC(C)(C)C)CC2)cc1 | inactive
CCOCCOC(=O)C1=C(C)NC(=O)NC1c1ccc2c(c1)OCO2 (stereo not drawn) | inactive
COc1cccc(NC(=O)C2CCN(c3cc(C)nc4c(-c5ccc(Cl)cc5)c(C)nn34)CC2)c1 | inactive
COc1ccccc1C(=O)Nc1nc2nc(-c3ccccc3)cc(=O)n2[nH]1 | inactive
Cc1ccc(Nc2nc3ccccc3nc2-n2nc(C)cc2C)c(Cl)c1 | inactive
Cc1ccc(C)c(N2CCN(S(=O)(=O)c3ccc4c(c3)C(C(C)C)C(=O)N4)CC2)c1 (stereo not drawn) | inactive
CC1CC(C)CN(c2oc(-c3ccc(OCc4ccc(Cl)cc4)cc3)nc2C#N)C1 (stereo not drawn) | inactive
CC(C)Cn1c(=O)c2ccccc2n2c(-c3cccc(Cl)c3)nnc12 | inactive
CCCOc1ccccc1C1CC(=O)Nc2cc3c(cc21)OCO3 (stereo not drawn) | 2.59 µM (active)
Cc1cc(NC(=O)COc2ccccc2C#N)no1 | inactive
CN(C)C(=S)N=c1ssc(=S)n1Cc1ccco1 | 4.11 µM (active)
CCn1c(/C=C/Nc2ccccc2)[n+](CC)c2ccc(C(=O)OCC(F)(F)F)cc21 | 18.4 µM (active)
CCn1c(SCC(=O)NC2CC2)nnc1-c1ccccc1OC | inactive
CCS(=O)(=O)N1CCC(n2c(C)nc3cccnc32)CC1 | inactive
Cc1cccc(CNS(=O)(=O)c2ccc(-c3cnc(C4CC4)o3)cc2)c1 | inactive

SMILES | Potency
CC(C)C1C(=O)N(Cc2cn(CCC3OCCO3)nn2)CCS(=O)(=O)N1Cc1ccc(-c2ccccc2C(F)(F)F)cc1 (stereo not drawn) | inactive
COc1cccc(C(=O)Nc2ccc(N3CCN(C(=O)c4ccco4)CC3)cc2)c1 | 4.61 µM (active)
COc1cccc(C(=O)NCc2ccc3c(c2)CCN3C(=O)c2ccncc2)c1 | inactive
COc1ccccc1C(=O)NCCn1cc(SCc2ccccc2Cl)c2ccccc21 | inactive
CCN(CC)c1ccc(NC(=O)CN2CCN(CC(=O)Nc3ccc(Cl)cc3)CC2)cc1 | inactive
O=C1CC(c2nnc(Cc3ccc(Cl)cc3)o2)CN1c1ccccc1 (stereo not drawn) | inactive
CCc1ccc(-c2nn3c(C)nnc3s2)cc1NC(=O)c1ccc(-c2cccc(Cl)c2)o1 | inactive
CCN(CC)S(=O)(=O)c1ccc(N2CCCC2)c(NC(=O)c2ccc([N+](=O)[O-])o2)c1 | 6.51 µM (active)
O=c1cc(COc2cccc(C(F)(F)F)c2)nc2sc3c(n12)CCCC3 | inactive
CC(Sc1nnc2c(n1)C1CCC2(C)C1(C)C)C(=O)Nc1ccccc1 (stereo not drawn) | inactive
Cc1ccc(OCC(=O)OCc2cc(=O)n3nc(C4CC4)sc3n2)cc1 | inactive
CCOC(=O)c1ccc(-c2ccc(/C=C(\C#N)C(=O)Nc3ccc(C)cc3)o2)cc1 | inactive
COc1ccc(-c2nc3c4ccccc4n(CC(=O)Nc4ccc(C(C)=O)cc4)c(=O)n3n2)cc1 | inactive
CCC(=O)Nc1cccc(-c2nc3cc(C)ccc3o2)c1 | inactive
COc1ccc(C2C(C#N)=C(N)Oc3cc(N)ccc32)cc1OC (stereo not drawn) | 16.4 µM (active)
COC(=O)CC1Oc2ccccc2-n2cc(-c3ccccc3)nc21 (stereo not drawn) | inactive
CCOc1ccc(-c2n[nH]c3c2C(c2ccccc2OC)N(c2ccc(Br)cc2)C3=O)cc1 (stereo not drawn) | inactive
Cc1ccc(C)c(Oc2c(C(F)(F)F)oc3c(CN4CCN(C)CC4)c(O)ccc3c2=O)c1 | inactive
COc1ccc(C)cc1-n1c(-c2ccc(C)cc2)cc2c1CC(C)(C)CC2=O | inactive
N#Cc1ccc(OCC(=O)Nc2nc(-c3ccccn3)cs2)cc1 | 16.4 µM (active)
COc1ccccc1OCc1ccc(C(=O)NC(C)c2ccccc2)o1 (stereo not drawn) | inactive
Cc1cccc(N(C)C(=O)c2cc3c(=O)[nH]c4ccc(C)cc4c3s2)c1 | 7.31 µM (active)
Cc1ccc(Nc2c(-c3ccc(C)s3)nc3ccccn23)cc1 | inactive
